Assay outcomes from PubChem BioAssay.
Mtb betalactam: beta-lactam sensitization of Mtb H37Rv; M. tuberculosis H37Rv growth with meropenem, percent inhibition; inhibition, % at 25 µM; 330,000 compounds, 0.27% hits; AID 434955; call rule not given here;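 further: growth measured after seven days incubation then overnight dye step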
Mtb FBA inh: inhibits M. tuberculosis FBA enzyme; inhibition, % at 1 µM; 360,000 compounds, 2.3% hits; purified M. tuberculosis FBA, fluorescence read-out; in the data active means inhibition above about 27%
Target sequence (P9WQA3 whole entry, looked up): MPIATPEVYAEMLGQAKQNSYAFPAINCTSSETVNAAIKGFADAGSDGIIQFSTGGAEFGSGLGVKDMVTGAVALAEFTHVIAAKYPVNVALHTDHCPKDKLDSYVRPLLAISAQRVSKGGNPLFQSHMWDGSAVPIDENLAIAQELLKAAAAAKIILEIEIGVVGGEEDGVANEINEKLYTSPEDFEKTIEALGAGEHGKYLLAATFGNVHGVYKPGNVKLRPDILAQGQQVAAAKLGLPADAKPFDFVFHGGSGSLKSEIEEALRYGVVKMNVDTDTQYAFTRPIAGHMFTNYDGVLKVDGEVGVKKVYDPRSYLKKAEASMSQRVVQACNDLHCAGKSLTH
RecA intein inh: blocks M. tuberculosis RecA intein splicing. cell-free RecA intein splicing, fluorescence. inhibition, % (test concentration not listed). 290,000 compounds, 0.75% hits. AID 2221. P9WHJ3; in the data active means inhibition above about 30%
GDH-TPI counter: counter-screen for M. tuberculosis FBA inhibitors: GDH-TPI coupled enzymes; 360,000 compounds, 1.2% hits; inhibition, % at 4.8 µM; GDH-TPI coupled enzyme counterscreen, NADH absorbance
CCHFV vOTU inh: blocks the CCHF virus ovarian tumor domain protease | CCHFV vOTU protease, Pep-AMC fluorescence | inhibition, % at 11.5 µM | 370,000 compounds, 0.55% hits | AID 651958
Large screens that a line does not name were inactive. Only some compounds are listed: those with a hit (about 4.2% of all), similar ones and a draw of the others. Unless noted, no stated cut-off is given here; in the data, active means inhibition above about 30%; inactive means the rest.

Cn1c(=O)c2cc(NC(=O)Cc3ccccc3F)ccc2n1Cc1ccc(Cl)cc1	Mtb FBA inh 133 (no result: Mtb betalactam, RecA intein inh)
COCc1cc(=O)[nH]c(Nc2nc3ccc(C)cc3o2)n1	GDH-TPI counter 34.4
O=C(CCc1ccccc1)N[C@H]1[C@@H](O)CCC[C@]12C(=O)N(Cc1ccccc1)c1ccccc12	none (no result: Mtb betalactam, Mtb FBA inh, RecA intein inh, GDH-TPI counter)
Cc1cc2oc(=O)cc(CN3CCN(C/C=C/c4ccccc4)CC3)c2cc1O	GDH-TPI counter 35.1
O=c1[nH]c(N/N=C/c2ccccc2Br)nnc1-c1ccccc1	GDH-TPI counter 38.6
O=C(NNC(=S)NCc1ccco1)c1ccc(Cl)s1	GDH-TPI counter 31.0
O=S(=O)(c1ccccc1Br)N(Cc1cn(CC2CCCCC2)nn1)C1CC1	none (no result: Mtb betalactam, Mtb FBA inh, RecA intein inh, GDH-TPI counter)
CCCOc1ccc(-c2nc(C#N)c(NCC3CCCO3)o2)cc1 (configuration not stated)	Mtb FBA inh 121.0 (no result: RecA intein inh)
COC(=O)c1c(C)n(-c2ccc(OC)cc2)c2ccc(O)cc12	none
COc1ccc(C(=O)N=c2c(C#N)cc3c(=O)n4cccc(C)c4nc3n2Cc2ccco2)cc1	none (no result: Mtb betalactam, Mtb FBA inh, GDH-TPI counter, CCHFV vOTU inh)
CC(=O)Nc1ccc2c(COC(=O)[C@@H](NS(=O)(=O)c3ccc(C)cc3)C(C)C)cc(=O)oc2c1	Mtb FBA inh active (no result: RecA intein inh)
CC1(C)CC(=O)C(C=NCc2ccc3c(c2)OCO3)=C(O)C1	none
O=Nc1c(O)c2ccccc2c2ccccc12	RecA intein inh 41.5
O=C1CC(c2ccc(F)cc2)CC2=C1C(c1ccc([N+](=O)[O-])o1)Nc1ccccc1N2 (configuration not stated)	GDH-TPI counter 38
Cc1c(-c2c(C#N)c(N)nc3c2CCCCCC3)cnn1C	Mtb FBA inh active
CCOCCC(=O)Nc1ccc2c(c1)c(=O)n(C)n2-c1ccccc1F	Mtb FBA inh 181.1 (no result: Mtb betalactam, RecA intein inh)
Cn1cc(/C=C(\NC(=O)c2ccccc2)C(=O)NCCCN2CCOCC2)c2ccccc21	GDH-TPI counter 33
CCOC(=O)CCc1c(C)c2ccc(OCc3nn[nH]n3)cc2oc1=O	Mtb FBA inh active
CCCCCCCCN1[C@@H](CC(=O)OC)c2cc(F)ccc2S1(=O)=O	none
CC1CCN(C(=O)C2CCCN(C(=O)c3ccc4c(c3)NC(=O)CS4)C2)CC1 (configuration not stated)	none (no result: Mtb betalactam, Mtb FBA inh, RecA intein inh, GDH-TPI counter)
CN1CC=C2C(C#N)=C(N)C(C#N)(C#N)[C@H](c3ccoc3)[C@H]2C1	Mtb FBA inh 61 (no result: CCHFV vOTU inh)
CC(CC(=O)Nc1ccc2c(c1)c(=O)n(C)n2Cc1ccc(Cl)cc1)C(F)(F)F (configuration not stated)	Mtb FBA inh 143 (no result: Mtb betalactam, RecA intein inh)
CS(=O)(=O)n1nc(-c2ccc(Cl)cc2)nc1N	none
CC(C)(C)C(=O)NC1CCCCN(Cc2cccc(C(F)(F)F)c2)C1=O (configuration not stated)	none (no result: Mtb betalactam, Mtb FBA inh, RecA intein inh, GDH-TPI counter)
COc1ccc(C(=O)NCC2CCN(C(=O)C(=O)c3cc4ccccc4o3)CC2)c(OC)c1	none (no result: Mtb betalactam, Mtb FBA inh, RecA intein inh, GDH-TPI counter)
CCOc1ccccc1Nc1nnc(C)c(=O)[nH]1	none
COCCCN1C(=O)[C@H](CC(=O)N2CCOCC2)[C@]2(C(=O)OC)CCCCC=C12	none (no result: Mtb betalactam, Mtb FBA inh, RecA intein inh, GDH-TPI counter)
S=c1[nH]nc(-c2cc(-c3ccccc3)n[nH]2)n1N=Cc1cccc(OCc2ccccc2)c1	none (no result: Mtb betalactam, Mtb FBA inh, RecA intein inh, GDH-TPI counter)
COc1ccc(Cn2ccc3ccc(-c4ccc5ccn(Cc6ccccc6F)c5c4)cc32)cc1	none (no result: Mtb betalactam, Mtb FBA inh, RecA intein inh, GDH-TPI counter)
COc1ccc(S(=O)(=O)N(C)c2ccc(OC(=O)C(C)Oc3ccc(F)cc3)cc2)cc1 (configuration not stated)	none
CCCCC(=O)Nc1ccc2oc(-c3cccnc3)nc2c1	Mtb FBA inh 141
O=c1c2ccccc2nc2n1CCS2(=O)=O	RecA intein inh 39.2
Cc1ccc(C(=O)N2N=C(c3ccc(NS(C)(=O)=O)cc3)CC2c2cccs2)cc1 (configuration not stated)	none
CN(Cc1ccccc1F)Cc1cc(=O)oc2cc(O)c(Cl)cc12	Mtb FBA inh active
COc1ccc(-c2nc(C#N)c(N3CCC(C(N)=O)CC3)o2)cc1OC	Mtb FBA inh active
COc1ccc(-n2c(C)nn(C)c2=O)cc1	none
CCn1c(O)c(/C=N/NC(=O)c2ccccc2)c(=O)[nH]c1=S	GDH-TPI counter 32
CC(C)Nc1oc(-c2cccc3ccccc23)nc1C#N	Mtb FBA inh active
CCOC(=O)c1sc(NC(=O)c2ccc(C)s2)cc1C	GDH-TPI counter 43.0
Cc1ccsc1C(=O)OCC(=O)NC1CCCCC1C (configuration not stated)	none (no result: RecA intein inh)
O=C(/C=C/c1cccs1)c1ccc(NC(=O)c2cccc(Br)c2)cc1	GDH-TPI counter 40
C=CCN1C(=O)[C@H](CC(=O)N2CCC(c3ccccc3)CC2)[C@@]2(C(=O)OCC)CCCC=C12	none (no result: Mtb betalactam, Mtb FBA inh, RecA intein inh, GDH-TPI counter)
CNc1cccc(-c2ccc(C(C)=O)s2)n1	none (no result: Mtb betalactam, RecA intein inh)
CCn1c(COc2ccc(C)cc2)nnc1SCC(=O)Nc1ccc(C(=O)OC)cc1	none (no result: Mtb betalactam, Mtb FBA inh, RecA intein inh, GDH-TPI counter)
CC(=O)N1CCc2cc(S(=O)(=O)CCC(=O)Nc3ccc4c(c3)OCCO4)ccc21	none
Cc1ccccc1C(=O)NC1CCCCN(C(C)C)C1=O (configuration not stated)	none (no result: Mtb betalactam, Mtb FBA inh, RecA intein inh, GDH-TPI counter)
CCn1cc(/C=C(\NC(=O)c2ccccc2F)C(=O)NCCN2CCOCC2)c2ccccc21	GDH-TPI counter 33
CCOC(=O)N1CCC(NC(=O)c2ccc3c(c2)N(C)CCS3)CC1	Mtb FBA inh 114 (no result: RecA intein inh)
c1ccc2[nH]cnc2c1	none
Cc1ccc(S(=O)(=O)N(C)C)cc1NC(=O)c1cc(-c2ccco2)nc2ccccc12	Mtb FBA inh 45 (no result: CCHFV vOTU inh)
CN(C(=O)c1ccc2c(Cl)c3c(nc2c1)CCC3)c1ccccc1	none
CCc1ccc(NC(=O)Cc2cn(C)c3ccccc23)cc1	none
N#Cc1nc(-c2ccc(F)cc2)oc1N1CCC(C(N)=O)CC1	Mtb FBA inh active
Cc1nc2cc(C(=O)N3CCN(C(=O)C(C)(C)C)CC3)ccc2n1C1CCCC1	none (no result: Mtb betalactam, Mtb FBA inh, RecA intein inh, GDH-TPI counter)
Nc1nc2ccccc2n1C(=O)c1cccs1	GDH-TPI counter 61 (no result: Mtb betalactam)
Cn1c(/C(C#N)=C(\O)c2ccc([N+](=O)[O-])cc2)nc2ccccc21	none
N#CCOC(=O)/C=C/c1ccc2c(c1)OCO2	GDH-TPI counter 38.4 (no result: Mtb betalactam)
Cn1c(=O)c2cc(NC(=O)CCc3ccccc3)ccc2n1-c1ccccc1F	Mtb FBA inh 114.0 (no result: Mtb betalactam, RecA intein inh)
S=c1nccc(-c2ccc3c(c2)CCO3)[nH]1	GDH-TPI counter 49.0
COc1ccc(-c2oc3cccnc3c2C#CCO)cc1	Mtb FBA inh active, GDH-TPI counter 32 (no result: CCHFV vOTU inh)
O=C(/C=C/c1cccc(C(F)(F)F)c1)NNC(=O)c1ccncc1	none (no result: Mtb betalactam, RecA intein inh)
CCOC(=O)C1CCCN(c2oc(-c3ccc(OC)cc3)nc2C#N)C1 (configuration not stated)	Mtb FBA inh 131.8
N#Cc1ccc(Cn2ccc3ccc(-c4ccc5ccn(Cc6ccc(C#N)cc6)c5c4)cc32)cc1	none (no result: Mtb betalactam, Mtb FBA inh, RecA intein inh, GDH-TPI counter)
Cc1c(C(=O)/C=C/N(C)C)nnn1-c1ccc(Cl)c(Cl)c1	GDH-TPI counter 42.4
CC(C)(C)C(=O)NC1CCCCN(Cc2cccc(Cl)c2)C1=O (configuration not stated)	none (no result: Mtb betalactam, Mtb FBA inh, RecA intein inh, GDH-TPI counter)
COC(=O)[C@]12C[C@H](CC(=O)N3CCOCC3)C(=O)N(CCC3=CCCCC3)C1=C[C@H](C(C)C)O[C@@H]2C1CC1	none (no result: Mtb betalactam, Mtb FBA inh, RecA intein inh, GDH-TPI counter)
C[C@@H]1CN([C@@H](C)CO)C(=O)c2cc(NC(=O)c3ccccc3)ccc2O[C@@H](C)CCCCO[C@@H]1CN(C)Cc1ccc(C(F)(F)F)cc1	CCHFV vOTU inh 42.3 (no result: Mtb betalactam, RecA intein inh)
CC/C(=C/c1sc2ccc(C)cc2[n+]1CCO)SC	RecA intein inh 34
